Screening results: PubChem BioAssay, Broad Institute
EWS-Fli inh = inhibitors of EWS/Fli oncoprotein transcriptional activity. A673 NR0B1-luciferase reporter, viability-normalised. inhibition, % at 12.6 µM. 350,000 compounds, 0.67% hits;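 active means mean inhibition of at least 50% after viability correction, with every replicate also passing that limit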;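 further: firefly luciferase signal divided by Alamar Blue viability fluorescence both relative to DMSO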
PGC1a acetyl inh = PGC1a acetylation modulation, inhibitor mode; 350,000 compounds, 0.17% hits; inhibition, % at 15.6 µM; AID 651687; U2OS PGC1a acetylation, AlphaScreen anti-acetyl-lysine; with virally co-expressed GCN5 acetyltransferase;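 active means every replicate shows inhibition of at least 40%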;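 further: 0% = neutral control wells and 100% = positive control wells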
HIV Env fusion = inhibitors of HIV Env-mediated cell fusion | 360,000 compounds, 1.1% hits | AID 651610 | HeLa-JRFL Env/CEM21 cell fusion, luciferase | inhibition, % at 12.3 µM;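 active means mean replicate inhibition score of at least 50 and every replicate individually at or above 50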;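 further: 0% = plate neutral controls and 100% = maraviroc near 300 nM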
GSIS activator = primary screen for activators of insulin secretion dependent on glucose, INS-1E cells, GLuc reporter luminescence; INS-1E GLuc reporter insulin secretion, 2-3 h; activation, % at 16.6 µM; 370,000 compounds, 0.61% hits;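 active means lowest replicate activation of at least 40%, so every replicate reaches that level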;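 further: 0% = median of neutral control wells and 100% = median of IBMX positive control wells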
CFTR F508del cor = correctors of CFTR F508del function in bronchial epithelial cells | AID 720511 | activity (quench increase), % at 7.58 µM | CFBE cells, YFP halide quenching; stimulated with forskolin plus potentiator P3; % fluorescence drop versus neutral controls | 350,000 compounds, 0.36% hits;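 active means mean added fluorescence quench of at least 8% versus neutral control, with both replicates also reaching 8%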;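 further: cells transiently co-express mutant CFTR-F508del with the halide-sensitive YFP; corrector assay measuring rescue of mutant channel to the surface after 24 h compound exposure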
PAX8 inh HTS = PAX8 transcriptional activity inhibition; RMG-I TPO-luciferase reporter, SteadyGlo, 24 h; inhibition, % at 12.6 µM; 360,000 compounds, 1.2% hits;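 active means mean replicate inhibition at least 60% with every replicate also reaching 60%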;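 further: luciferase light reporting Pax8 driven TPO promoter activity; plate controls were median of neutral control wells for no effect and mitoxantrone controls for full effect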
Active calls of the source: *; i = inactive; . = no result given; [ ] = remark or other dose. Most compounds without a hit are left out; they make up all but 2.7% or so of the library.

SMILES	EWS-Fli inh	PGC1a acetyl inh	HIV Env fusion	GSIS activator	CFTR F508del cor	PAX8 inh HTS
COC(=O)C[C@]1(C(=O)OC)CN(C#N)N(c2ccc(Cl)cc2)C12c1ccccc1-c1ccccc12	.	18	-30	9	.	109*
CC(=O)O[C@@]12CO[C@@H]1C[C@@H](O)[C@@]1(C)C(=O)[C@H](O)C3=C(C)[C@@H](OC(=O)[C@H](O)[C@@H](NC(=O)c4ccccc4)c4ccccc4)C[C@@](O)([C@@H](OC(=O)c4ccccc4)C12)C3(C)C (some centres undefined)	55*	-21	.	.	0	.
O=c1cccc2n1CC1CC2CN(Cc2c(Cl)cccc2Cl)C1 (centres undefined)	.	-10	7	.	.	.
CC/C=C/CC(=O)N[C@@H](c1ccccc1)[C@@H](O)C(=O)O[C@H]1C[C@@]2(O)[C@@H](OC(=O)c3ccccc3)C3[C@](C)(C(=O)[C@H](OC(C)=O)C(=C1C)C2(C)C)[C@@H](O)C[C@H]1OC[C@@]31OC(C)=O (some centres undefined)	36	-9	.	.	17*	.
CCCNC(=O)[C@H]1[C@H](CO)[C@H]2Cn3c(cccc3=O)[C@H]2N1CC	7	.	.	22	0	.
CC(C)C[C@H]1COc2cccc(N3CCN(C)CC3)c2S(=O)(=O)N1	5	.	-10	4	2	3
COC(=O)[C@@H]1[C@@H](CO)[C@@H]2Cn3c(ccc(-c4cccnc4)c3=O)[C@H]1N2CCc1ccccc1	0	.	.	2	-2	11
O=c1[nH]c2ccccc2n1C1CCN(C(c2ccccc2)c2nnnn2-c2ccc3c(c2)OCCO3)CC1 (centres undefined)	17	17	13	-2	2	81*
c1cnc(OCCN2CC2)cn1	-5	.	17	.	-2	87*
CC12CCC3C(CCC4(O)CC(O)CCC34C=O)C1(O)CCC2C1=CC(=O)OC1 (centres undefined)	52*	.	-1	4	-2	101*
Cn1nc(-c2ccc(OCC(=O)N3CCN(Cc4ccccc4)CC3)cc2)c2ccccc2c1=O	.	.	71*	.	.	.
CN(C)C(=O)[C@H]1[C@H](CO)[C@H]2Cn3c(cccc3=O)[C@@H]1N2CC1CC1	3	.	.	14	1	.
O=C(O)[C@H]1[C@H](CO)[C@H]2Cn3c(ccc(-c4ccncc4)c3=O)[C@@H]1N2S(=O)(=O)c1ccccc1F	3	.	-18[16.7 µM]	6	.	.
CP(=O)(O)CN1CCCCC1	-9	.	6	-19	1	-4
O=c1[nH]c2ccccc2n1C1CCN(C(c2cccs2)c2nnnn2-c2ccc3c(c2)OCCO3)CC1 (centres undefined)	46	1	34	-18	4	96*
CC(C)(O)/C=C/C(=O)[C@](C)(O)C1[C@H](O)C[C@@]2(C)C3CC=C4C(C[C@H](O)[C@@H](O)C4(C)C)[C@]3(C)C(=O)C[C@]12C (some centres undefined)	.	65*	.	.	.	.
c1cc(OCCN2CC2)ccn1	-11	.	.	.	-3	-18
O=C(Cc1cccnc1)N1CCCCN2[C@H](CO)[C@H](c3ccc(C#CC4(O)CCCC4)cc3)[C@H]2C1	-4	9	.	3	0	-22
Cc1ccc(OC(=O)N(C)C[C@H]2OCc3ccccc3-c3c(n(C)c4ccccc34)C(=O)N([C@@H](C)CO)C[C@H]2C)cc1	3	-82	.	-15	4	13
O=C1CNC[C@@H]2[C@H](c3ccc(Br)cc3)[C@H](CO)N12	-16	0	.	4	0	-23
COc1ccc(-n2nnnc2C(c2ccccc2)N2CCC(n3c(=O)[nH]c4ccccc43)CC2)cc1 (centres undefined)	-3	0	-127	-47	2	78*
O=C(C1CC1)N1C[C@@H]2N[C@H](C1)[C@@H]2c1ccc(-c2ccncc2)cc1	80*	-15	.	5	-4	85*
CC1=CC(=C2C(=O)NC(=S)NC2=O)C=C(C(F)(F)F)N1Cc1ccccc1	54*	88*	-134	8	8	24
CCN(CCNc1ccc([N+](=O)[O-])c2cccnc12)S(=O)(=O)c1ccc(Cl)cc1	.	0	81*	.	.	.
O=C1NCN(c2ccccc2)C12CCN(C(c1cccs1)c1nnnn1-c1ccc3c(c1)OCCO3)CC2 (centres undefined)	7	-11	i	-34	-4	23
CSCCC(c1nnnn1-c1ccc2c(c1)OCCO2)N1CCC(n2c(=O)[nH]c3ccccc32)CC1 (centres undefined)	21	16	7	-3	0	93*
COc1ccc2c(c1)/C(=C/c1cnc[nH]1)C(=O)N2	-28	.	-113	35	.	79*
